Some test systems named below: DU-145 prostate; K-562 leukemia; MALME-3M melanoma; MDA-MB-231 breast; RXF 393 renal; SF-268 CNS; SF-295 CNS; SF-539 CNS; UACC-257 melanoma; M14 melanoma; HCT-15 colon; HT29 colon; SNB-75 CNS; SNB-19 CNS; U251 CNS; PC-3 prostate; SK-MEL-5 melanoma; UACC-62 melanoma; LOX IMVI melanoma; SK-MEL-28 melanoma.
What all share (assay): NCI-60 one-dose screen, 48 h (100 = growth as untreated, 0 = no growth, -100 = all killed)
Common to all, as to details: 10 µM unless noted

This is part of a sample that, as a whole, favours compounds with a hit. Of some 83,000 tested, about 20% had one in any assay.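 The endpoint reported here, percent growth, reads 100 for growth as untreated, 0 for no net growth and -100 for all cells dead.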 Values without a mark were called inactive. Calls of active or inactive are those of the source. Rule for the calls: active = growth percent below 10; inactive = the rest.

On to `Nc1nn2c(-c3cc4cc(Br)ccc4oc3=O)ccnc2c1N=Nc1ccccc1`, for which the growth with DU-145 prostate was 37.1%; in the assay on K-562 leukemia, 83.2%; in the assay with MALME-3M melanoma, 26.2%; in the assay with MDA-MB-231 breast, -36.8% (active); in the assay with RXF 393 renal, -53% (active); in the assay with SF-268 CNS, -28.4% (active). Further, the growth in the assay on SF-295 CNS is 9.13% (active); in the assay with SF-539 CNS it was -84.4% (active); with UACC-257 melanoma it was 61.8%; in the assay on M14 melanoma, 74.9%; with HCT-15 colon, 53.4%; in the assay with HT29 colon, 22.4%. Besides, the growth in the assay with SNB-75 CNS was -59.8% (active); in the assay with SNB-19 CNS, -54.5% (active); in the assay on U251 CNS it was -11.2% (active); with PC-3 prostate, 14.4%; in the assay on SK-MEL-5 melanoma, -20.8% (active); in the assay with UACC-62 melanoma, 31.6%. The growth in the assay with LOX IMVI melanoma was 18%; with SK-MEL-28 melanoma, 52.5%.

For the compound `Fc1ccc(F)c(CNc2nc(SCCN3CCOCC3)nc3c2cnn3CC(Cl)c2ccc(Br)cc2)c1` (stereo not given), the growth with DU-145 prostate was 43.3%; in the assay on K-562 leukemia, 10.6%; with MALME-3M melanoma it was -30% (active); in the assay with MDA-MB-231 breast, 6.86% (active); with RXF 393 renal, -4.06% (active); in the assay with SF-268 CNS, 30.1%. The growth in the assay on SF-295 CNS is 5.06% (active); with SF-539 CNS it was 17.9%; with UACC-257 melanoma it was 6.07% (active); in the assay on M14 melanoma, 18.1%; in the assay on HCT-15 colon, -17.6% (active); in the assay with HT29 colon, -49.7% (active). Also, the growth in the assay with SNB-75 CNS is 56.3%; with SNB-19 CNS, 42.2%; in the assay on U251 CNS, 26.7%; with PC-3 prostate, 25.2%; in the assay with SK-MEL-5 melanoma it was -12.9% (active); with UACC-62 melanoma it was -1.48% (active). Besides, the growth in the assay with LOX IMVI melanoma was -7.7% (active); in the assay with SK-MEL-28 melanoma, 32.3%.

For `CC(C)(C)c1cc(-c2cc(-c3ccccc3)[nH]c(=O)c2C#N)cc(C(C)(C)C)c1`, the growth is 34.5% in the assay on DU-145 prostate; 62.9% in the assay with K-562 leukemia; 37.6% in the assay on MALME-3M melanoma; -21.4% (active) with MDA-MB-231 breast; -2.55% (active) in the assay with RXF 393 renal; 40.8% with SF-268 CNS. Moreover, the growth with SF-295 CNS is 0.897% (active); in the assay on SF-539 CNS it was 21.1%; with UACC-257 melanoma, 43.1%; in the assay on M14 melanoma, 40.2%; with HCT-15 colon it was 56.6%; in the assay on HT29 colon, 88.8%. The growth was -32% (active) with SNB-75 CNS; 25.7% in the assay with SNB-19 CNS; -22% (active) with U251 CNS; 53.3% with PC-3 prostate; 74.5% in the assay on SK-MEL-5 melanoma; 68.3% in the assay on UACC-62 melanoma. In addition, the growth in the assay with LOX IMVI melanoma was 49.2%; in the assay with SK-MEL-28 melanoma it was 78.5%.

`COc1cc(/C=C/C(=O)c2cnn(-c3cc(=O)[nH]c4ccc(Br)cc34)c2C)cc(OC)c1OC`: the growth in the assay on DU-145 prostate is -83.4% (active); with K-562 leukemia, -0.439% (active); in the assay with MALME-3M melanoma it was -42.4% (active); with MDA-MB-231 breast, -34.3% (active); with RXF 393 renal, -76.2% (active); with SF-268 CNS, -16.4% (active). The growth with SF-295 CNS was -61.8% (active); in the assay with SF-539 CNS it was -78.8% (active); with UACC-257 melanoma it was -30.3% (active); in the assay with M14 melanoma it was -49.8% (active); with HCT-15 colon, -54.9% (active); in the assay with HT29 colon, -58.7% (active). Further, the growth is 9.81% (active) in the assay with SNB-75 CNS; -2.48% (active) with SNB-19 CNS; -76.7% (active) with U251 CNS; -23.9% (active) in the assay with PC-3 prostate; -96.2% (active) in the assay on SK-MEL-5 melanoma; -71.7% (active) in the assay with UACC-62 melanoma. Also, the growth in the assay with LOX IMVI melanoma was -89.8% (active); in the assay with SK-MEL-28 melanoma, -53% (active).

Turning to `Cn1cc(-c2cc3nc(-c4c[nH]c5ccccc45)cc(N)n3n2)c2ccccc21`, the growth was 11.6% with DU-145 prostate; -7.67% (active) in the assay on K-562 leukemia; -92.8% (active) in the assay with MALME-3M melanoma; -93.2% (active) in the assay on MDA-MB-231 breast; 82.7% in the assay with RXF 393 renal; 77.1% with SF-268 CNS. The growth with SF-295 CNS is -61.2% (active); with SF-539 CNS, -97.4% (active); in the assay on UACC-257 melanoma, -88.4% (active); with M14 melanoma, -60.5% (active); in the assay with HCT-15 colon it was -73% (active); in the assay on HT29 colon, -65.3% (active). Moreover, the growth is 91.6% with SNB-75 CNS; 18.6% with SNB-19 CNS; -91.1% (active) in the assay with U251 CNS; -69.7% (active) in the assay with PC-3 prostate; 8.15% (active) in the assay on SK-MEL-5 melanoma; -88.5% (active) in the assay on UACC-62 melanoma. Also, the growth in the assay on LOX IMVI melanoma is -77.8% (active); with SK-MEL-28 melanoma, -97.8% (active).

On to `COc1cc(-c2ccc3ncnc(N4CCc5ccc(Cl)cc54)c3c2)cnc1Cl`, for which the growth with DU-145 prostate is 10.6%; with K-562 leukemia it was 23.1%; with MALME-3M melanoma, 34.9%; in the assay with MDA-MB-231 breast, 30.8%; in the assay with RXF 393 renal it was -4.17% (active); in the assay with SF-268 CNS it was 40.2%. The growth in the assay on SF-295 CNS was 35%; with SF-539 CNS, 24.8%; with UACC-257 melanoma, 59.2%; with M14 melanoma, 29.8%; in the assay with HCT-15 colon it was 24%; in the assay on HT29 colon, 15.1%. Moreover, the growth in the assay with SNB-75 CNS was -2.67% (active); in the assay with SNB-19 CNS it was 35%; in the assay on U251 CNS, 45.6%; in the assay with PC-3 prostate, 14.5%; in the assay with SK-MEL-5 melanoma it was -1.72% (active); in the assay on UACC-62 melanoma, 10%. In addition, the growth is 11.7% in the assay on LOX IMVI melanoma and 23.8% in the assay on SK-MEL-28 melanoma.

As to `CCc1ccccc1-c1nc(CN[C@@H]2C[C@@H]3C[C@H]([C@H]2C)C3(C)C)c(C)o1`, the growth is -74.9% (active) with DU-145 prostate; 12.2% in the assay with K-562 leukemia; -80.5% (active) in the assay on MALME-3M melanoma; -78.3% (active) with MDA-MB-231 breast; -85.1% (active) in the assay on RXF 393 renal; 6.04% (active) in the assay on SF-268 CNS. Besides, the growth with SF-295 CNS was -93.5% (active); in the assay with SF-539 CNS it was -96.5% (active); with UACC-257 melanoma, -75.8% (active); with M14 melanoma it was -83.5% (active); in the assay on HCT-15 colon, -71.2% (active); in the assay on HT29 colon, -73.8% (active). Besides, the growth in the assay on SNB-75 CNS was -68.1% (active); with SNB-19 CNS, -81.7% (active); in the assay on U251 CNS, -61.9% (active); with PC-3 prostate, -54.3% (active); with SK-MEL-5 melanoma it was -94.3% (active); with UACC-62 melanoma, -88.3% (active). For the same compound, the growth with LOX IMVI melanoma was -94.4% (active); with SK-MEL-28 melanoma it was -80.3% (active).

Consider `Fc1ccc(Nc2nnc(-c3c[nH]c4ccccc34)o2)cc1`, for which the growth is 98% in the assay with DU-145 prostate; 66.9% in the assay with K-562 leukemia; 80.8% in the assay on MALME-3M melanoma; 60.8% in the assay on MDA-MB-231 breast; 93.9% with RXF 393 renal; 73.1% with SF-268 CNS. In addition, the growth with SF-295 CNS is 84.1%; in the assay with SF-539 CNS it was 71.2%; in the assay on UACC-257 melanoma, 92.7%; with M14 melanoma it was 102%; in the assay with HCT-15 colon, 66.7%; in the assay on HT29 colon it was 102%. For the same compound, the growth with SNB-75 CNS is 88.9%; in the assay with SNB-19 CNS it was 85%; in the assay with U251 CNS, 84.8%; in the assay on PC-3 prostate it was 70.8%; with SK-MEL-5 melanoma, 91.4%; in the assay with UACC-62 melanoma, 77.8%. Moreover, the growth in the assay on LOX IMVI melanoma was 72.2%; in the assay on SK-MEL-28 melanoma it was 106%.

Values taken from PubChem BioAssay (NCI).
